According to paper PMC6792352, “Limited Chemical Structural Diversity Found to Modulate Thyroid Hormone Receptor in the Tox21 Chemical Library” (Environmental Health Perspectives, 2019):
Where a name gives a salt, the structure may show the parent alone.

Test system: thyroid hormone receptor (endogenous TRα and TRβ)
Parameters: species or system GH3-TRE-Luc (rat pituitary); GH3-TRE-Luc luciferase reporter, antagonist mode against 1 nM T3, loss of signal, qHTS
Conditions: read-out: Average AC50 (uM) GH3-TRE-Antag, antagonist mode, 1 nM T3, no GH3 cytotoxicity hit

`C=CC(=O)OCCOC(=O)CCC(=O)O` [4-[2-(Acryloyloxy)ethoxy]-4-oxobutanoic acid] and `CCCCCCCCCCC(=O)O` [Undecanoic acid] are within 1.5-fold of each other in AC50: 73 µM for the first, 60.2 µM for the second.

Going from `c1ccc2c(c1)Oc1ccccc1S2` [Phenoxathiin] to `NC1=NCC2c3ccccc3Cc3ccccc3N12` (stereo not drawn) [Epinastine hydrochloride], the AC50 falls from over 90 µM to 27.1 µM.

Going from `CC(C)(C)c1ccc(OC(=O)c2ccccc2O)cc1` [4-tert-Butylphenyl salicylate] to `COc1ccc(N=[N+]([O-])c2ccc(OC)cc2)cc1` [4-Azoxyanisole], the AC50 falls from over 90 µM to 30.2 µM.

Compared with `O=C(Nc1ccc([N+](=O)[O-])cc1)Nc1ccc([N+](=O)[O-])cc1` [4,4'-Dinitrodiphenylurea], `Cc1nc2ccccc2n1Cc1ccc(Cl)cc1` [Chlormidazole] is 12-fold higher in AC50: 0.491 µM for the first, 5.9 µM for the second.

Compared with `COCc1c(C(C)C)nc(C(C)C)c(/C=C/[C@@H](O)C[C@@H](O)CC(=O)O)c1-c1ccc(F)cc1` [Cerivastatin sodium], `CC(C)(C)C(O)C(Oc1ccc(Cl)cc1)n1cncn1` (stereo not drawn) [Triadimenol] is higher in AC50: 13.7 µM for the first, over 90 µM for the second.

First: Clc1ccc(Cn2c(CN3CCCC3)nc3ccccc32)cc1 [Clemizole hydrochloride]
Second: CCOc1ccc(O)cc1 [4-Ethoxyphenol]
The AC50 of the first is 6.2-fold lower: 13.3 µM for the first, 82.5 µM for the second.

First: OCC#CCO [2-Butyne-1,4-diol]
Second: C=C(C#N)C(=O)OCC [Ethyl cyanoacrylate]
The AC50 of the first is lower: 58.8 µM for the first, over 90 µM for the second.

Molecule `C[C@]12CCC(=O)C=C1C=C[C@@H]1[C@@H]2CC[C@@]2(C)[C@H]1CC[C@@]21CCC(=O)O1` [Canrenone] has an AC50 of 34.1 µM.
